Data on seven molecules can be found in the supplement of paper PMC10105736.

Holding throughout (test): MAPPIT interaction score (arbitrary units); higher = stronger binary interaction signal, active = hit call of the paper
The target of assay [1] is CG7747. The following applies: MAPPIT configuration: N-N; pair source set: Finley_Y2H.
The target of assay [2] is CG8292. The following applies: MAPPIT configuration: N-N; pair source set: Curagen_low_conf.
Assay [3] has as its target CG8128. The following applies: MAPPIT configuration: N-N; pair source set: Finley_Y2H.
Assay [4] deals with CG8320. To be noted: MAPPIT configuration: N-C; pair source set: screen_4.
Assay [5] concerns the target CG8043. The following applies: MAPPIT configuration: N-N; pair source set: DPIM.
For assay [6], the target named is CG9040. To be noted: MAPPIT configuration: N-N; pair source set: Finley_Y2H.

A number with no mark means an inactive call.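 The calls were made as follows: active = MAPPIT score above the 99th percentile of random reference set scores in the same batch; inactive = at or below it.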
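Also: HEK293T cells with Epo stimulation, STAT-responsive firefly luciferase reporter, fold induction versus unstimulated cells divided by the larger fold induction of two negative controls lacking either bait or prey.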

B1: Shrm (protein)
chain: MKMRNHKENGNGSEMGESTKSLAKMEPENNNKISVVSVSKLLLKDSNGANSRSSNSNASFSSASVAGSVQDDLPHHNSSSSQLGQQHGSSLDQCGLTQAGLEEYNNRSSSYYDQTAFHHQKQPSYAQSEGYHSYVSSSDSTSATPFLDKLRQESDLLSRQSHHWSENDLSSVCSNSVAPSPIPLLARQSHSHSHSHAHSHSNSHGHSHGHAHSASSSSSSNNNSNGSATNNNNNNSSESTSSTETLKWLGSMSDISEASHATGYSAISESVSSSQRIVHSSRVPTPKRHHSESVLYLHNNEEQGDSSPTASNSSQMMISEEANGEESPPSVQPLRIQHRHSPSYPPVHTSMVLHHFQQQQQQQQDYQHPSRHHTNQSTLSTQSSLLELASPTEKPRSLMGQSHSMGDLQQKNPHQNPMLGRSAGQQHKSSISVTISSSEAVVTIAPQPPAGKPSKLQLSLGKSEALSCSTPNMGEQSPTNSIDSYRSNHRLFPVSTYTEPVHSNTSQYVQHPKPQFSSGLHKSAKLPVITPAGATVQPTWHSVAERINDFERSQLGEPPKFAYLEPTKTHRLSNPALKALQKNAVQSYVERQQQQQKEEQQLLRPHSQSYQACHVERKSLPNNLSPIMVGLPTGSNSASTRDCSSPTPPPPPRRSGSLLPNLLRRSSSASDYAEFRELHQAQGQVKGPSIRNISNAEKISFNDCGMPPPPPPPRGRLAVPTRRTSSATEYAPMRDKLLLQQAAALAHQQHHPQQHRHAQPPHVPPERPPKHPNLRVPSPELPPPPQSELDISYTFDEPLPPPPPPEVLQPRPPPSPNRRNCFAGASTRRTTYEAPPPTAIVAAKVPPLVPKKPTSLQHKHLANGGGGSRKRPHHATPQPILENVASPVAPPPPLLPRARSTAHDNVIASNLESNQQKRSNSKASYLPRQSLEKLNNTDPDHGIYKLTLTSNEDLVAHTKPSYGVTGKLPNNLPDVLPLGVKLHQQPKLQPGSPNGDANVTLRYGSNNNLTGNSPTVAPPPYYGGGQRYSTPVLGQGYGKSSKPVTPQQYTRSQSYDVKHTSAVTMPTMSQSHVDLKQAAHDLETTLEEVLPTATPTPTPTPTPTPPRLSPASSHSDCSLSTSSLECTINPIATPIPKPEAHIFRAEVISTTLNTNPLTTPPKPAMNRQESLRENIEKITQLQSVLMSAHLCDASLLGGYTTPLITSPTASFANEPLMTPPLPPSPPPPLEPEEEEEQEENDVHDKQPEIEELQLMQRSELVLMVNPKPSTTDMACQTDELEDRDTDLEAAREEHQTRTTLQPRQRQPIELDYEQMSRELVKLLPPGDKIADILTPKICKPTSQYVSNLYNPDVPLRLAKRDVGTSTLMRMKSITSSAEIRVVSVELQLAEPSEEPTNLIKQKMDELIKHLNQKIVSLKREQQTISEECSANDRLGQDLFAKLAEKVRPSEASKFRTHVDAVGNITSLLLSLSERLAQTESSLETRQQERGALESKRDLLYEQMEEAQRLKSDIERRGVSIAGLLAKNLSADMCADYDYFINMKAKLIADARDLAVRIKGSEEQLSSLSDALVQSDC
With B1, the MAPPIT interaction score in assay [1] is -0.185.

B2: Vha14-1 (protein)
chain: MALHSAIKGKLISVIGDEDTCVGFLLGGVGEINKNRHPNFMVVDKNTAVSELEDCFKRFLKRDDIDIILINQNCAELIRHVIDAHTSPVPAVLEIPSKDHPYDASKDSILRRARGMFNPEDLVR
On to B2, for which the MAPPIT interaction score in assay [2] is -0.0476.

B3: crn (protein)
chain: MERPQKMPKVAKVKNKAPAEVQITAEQLLREAKERDLEILPPPPKQKISDPAELADYQQRKRKTFEDNLRKNRMVVSHWIKYAQWEEQQQEIQRARSIWERALDNEHRNVTLWLKYAEMEMKNKQVNHARNLWDRAVTIMPRVNQFWYKYTYMEEMLENVAGARQVFERWMEWQPEEQAWQTYVNFELRYKEIDRAREIYERFVYVHPDVKNWIKFARFEESHGFIHGSRRVFERAVEFFGDDYIEERLFIAFARFEEGQKEHDRARIIYKYALDHLPKDRTQELFKAYTKHEKKYGDRAGIEDVIVSKRKYQYEQEVAANPTNYDAWFDYLRLIEAEGDRDQIRETYERAISNVPPANEKNFWRRYIYLWINYALYEELEAEDAERTRQIYKTCLELIPHKQFTFSKLWLLYAQFEIRCKELQRARKALGLAIGMCPRDKLFRGYIDLEIQLREFERCRMLYEKFLEFGPENCVTWMKFAELENLLGDTDRARAIFELAVQQPRLDMPELLWKAYIDFEVALGETELARQLYERLLERTQHVKVWMSFAKFEMGLSHGDSGPDAELNVQLARRIYERANEMLRQLGDKESRVLLLEAWRDFERDASDSQEMQKVMDKMPRRIKKRQKIVSDNGVEEGWEEVFDYIFPEDEMARPNLKLLAAAKMWKTQKDNTVDDPPATAIASEPEPAADAAPADTTDSGD
Turning to B3, the MAPPIT interaction score in assay [3] was 2.14.

B4: tap (protein)
chain: MAACYNAYSAGSQSFEFDEDDDDASFDSGYEKSFETEAQLSSRRRLDFGTPPTPAIPQPYSGGTWDAVPLSSPPAGFVGLLDTSSNHSTRSGRTLVEHLNSRATNGVFDPPLTSTPVKSPEDPNAPRPKRKYAVGKNRVTRSRSPTQVVKIKRFRRMKANDRERNRMHNLNDALEKLRVTLPSLPEETKLTKIEILRFAHNYIFALEQVLESGGSINLDLEKLQNFTLSGERITKELFDALFVNPQPYPLFGRMFPYGQGMAPLAQHQTAPASHAEQPPAMGGFQHGMDYPQQPPGFDFTGSMRFYHQQQQQPHQPHHLQPNPQQESSPQQFSQEKYDLFRGSFDAAANLHSTNLDSGIHQQSSFYSQTPPWKDYPEDQAHVHPVPHQHSYKNFAPQV
On to B4, for which the MAPPIT interaction score in assay [4] was -0.175.

B5: bora (protein)
chain: MYNDEVRTPQALKNRYITNVNGLKCRARRNSHSNSSNSSAASATPTNGGKENGKYSPQMSGNVCTPPPKRLHKVRNPFEGAMADRLHLPLIASPSLFRSRTPQLSSTQFEWNIDEVSQLKPADVEPHETQFHDSPDPEQESKAQLAISAFFKESLIVPSPVDCPLRKQRIILNCSEDNTPISNKSRRMRDCEVQTELTLPPILPKALEDALRPYFQPHLAGRLSGRSKSSGGPDIFNSSMRRKLFDLHNVIVLGEQDTAEPSRSMVGSSPQGKQTMFAGRLSDSASGESSFGCLSPIRNLCGLPPGTPDNGTCSGKRKLLMHELELPSPIAPSEHLSRRLVHSKVEISVTEQHDTLSERTALKFTPDRSSSPMGGGLEHSDCSINQRVRRLRVNSTRQVVIETGDQPLFEETEGEEEEAESEDDEEADAMQLSTVSFNCSSSNSDTPRGHKRHRSAQRKNLSQSFSANLEEEADQTQGGAGSIQPAEPPSVAMPQQGARIPLYRADSGFNETSSTTFAFSQDLPLDVSMACCSTPSTRS
For B5, in assay [1], the MAPPIT interaction score was 1.91.

B6: RasGAP1 (protein)
chain: MLLKKKRYMFDERDDNNINSPVAVEPSSNNNKMADTREVRIEEQLKVKIGEAKNLSSRNAANTSCSTQGTRDVYCTIALDQEEICRTPTIERTLTPFFGEEHQFKIPRRFRYLTIYLWDRDMKQDKPIGKIAIKREELHMYNHKDHWFSLRPVDQDSEVQGMVNVEVAFTEAQQTQSLSEGIDLGQHTLRHHQNLPHHSHQQRAHLNDYKENSELSNIQRASAAAASSSSAAMTLKTRAAGLFGHVHHPPSQTQHFPIINTTSTSSDQLSNWKSHGRFVGVTIKVPACVDLAKKQGTCDPFVVCTAHYSNKHQVTRRTKQRKKTVDPEFDEAMYFDLHIDADAGSTNTTGSNKSAGSLESSANKGYSIYPVGGADLVEIVVSVWHDAHGAMSDKVFLGEVRLPMLNKQEQQAVNPSAWYYLQPRSMTHSSRSLNATPRSCATPPGTRLSVDSTIGSLRLNLNYTADHVFPLATYDDLMNLLLESVDQRPITVSAVSILGELVSGKTEVAQPLVRLFTHTERIAPIIKALADHEISHLTDPTTIFRGNTLVSKMMDEAMRLSGLHYLHQTLRPVLSQIVAEKKPCEIDPSKIKDRSAVDTNLHNLQDYVERVFEAITKSADRCPKVLCQIFHDLRECAGEHFPSNREVRYSVVSGFIFLRFFAPAILGPKLFDLTTERLDAQTSRTLTLISKTIQSLGNLVSSRSSQQTCKEEFTVELYKKFCTEQHVDAVKHFLEVISTPSHASSSVHPAAAAATPLEPVLLKEGLMTKYPTSRKRFGRQFKQRHFRLTTHSLSYAKSKGKQPICDIPLQEIASVEQLKDKSFKMQNCFKIVHNDRSLIVQTTNCVEEREWFDLLHKICLMNSIRMQYFHPSAFVSGFYSCCGRSDENSPGCKKVLDKTMDYFQMDLVTALDPALDLQRIHTLIMSNMSVLESLLDPLTYHQSLSQTQHQQHNPLVPLATDLQKHSPQAFAEFKRTIEKLREKAYAIDRDHRDYKQGITRQLKYGSRQAPIGDDNYWHMMRAAGQLNQQHHQQQQHQQQQQQQQQQQLQQFQPQPVLPQMQNVRAYPYQPATSNMNAYCLHNMQYQQQRLPFHQQQQQHHQQLQQQQSQFQPLRSHQLQRHNNNLNNNNCGNGSSSSPSSTTSSVVAAPPSTTSSSQPAPPIY
As to B6, the MAPPIT interaction score in assay [5] was 0.645.

B7: Bre1 (protein)
chain: MSKRSADDATGSSCLVAAAAAGQPPIKKVHFEPHLIGPVSTLEEMDIKVLEFQNKKLAQRIEQRMRTEAELRHRIEQLEKRQTQDDAVLNVVNRYWNQLNEDIRVLLQRFDAETADELENRNENEVTTSFLAQLSTWDKEELDEKLANRVQVSKRAVAKIVQVIDRLMQRNEKITHVLKGDSLASAGSGSGAGAGGEEEQQQASGDAETTTSSAGVHALEETLKQTHIEIMSENHKLQNLNTSLHEKFHTMSLKMKEYQDAHTAKETENAELKNQIDELQYDLEKIHCRNDKLENHLAEAIEKLKAYHQIYGDPNKSTNSAKTPTTTGSGGATTSVNSQLLEELQKELEEYRELANNRLQELDKLHATHRETLKEVEKLKMDIRQLPESVIVETTEYKCLQSQFSVLYNESMQIKTMLDETRNQLQTSKNQHLRQIEVMESEELIAQKKVRSEMIQMEDVLALIRKEYETLRIEFEQNMAANEQTAPINREMRHLITSLQNHNGQLKGEVQRYKRKYKDTSTDNLKLRQELADALATLEGNKLQAATGAAGEEIKQENSTGVKEENSNNVSASGQTNQTNSGNDTNVAIKEENHISAEDEADDEASGKDVKDGIKQEKLSSGDAAAAEKKDSPGPGNSTSSATNSVPVKNEKDSKDGVKGKDVKAVESETVRDLKAQLKKALNDQKEMKLLLDMYKGVSKDQRDKVQLMATEKKLRSEIEELRQQLKKLQESKREERKKLADEEALRKIKQLEEQKYELQKQMANHKPTDNSWGSGAPGTANYTRPFVGSHEEEALLNEMEVTGQAFEDMQEQNSRLIQQLREKDDANFKLMSERIKANQLHKLLREEKTVLEDQMATATTQIEAMHIVLRKLEEKERSLQATVASIEKELMLRQQAMEMHKRKAIESAQSAADLKLHLEKYHAQMKEAQQVVAEKTSSLEAEAYKTKRLQEELAQFKRKAERMKKMEMSGTTIDEVMIEEIREYKETLTCPSCKVKRKDAVLSKCFHVFCYDCLRTRYETRQRKCPKCNCAFGANDYHRLYLQ
Regarding B7, in assay [6], the MAPPIT interaction score was -0.0702.
